According to PubChem BioAssay (NCATS):
Several values for one entry are separate records, joined by “and”; a condition that tells them apart may be missing. Equal values may be shown once. Results filed as inconclusive are left out. Where a structure was tested more than once in an assay, its records may differ in their call. Activity calls are given as the source filed them. The call rests on the fitted dose curve; in most records, active means well fitted curve in the direction sought with a large enough effect; inconclusive means small, poorly fitted or top-dose-only effect, or another doubt; inactive means no such curve, though single readings can be large; an effect the other way counts as inactive or inconclusive.

Key:
[1] = Viability qHTS for spleen associated tyrosine kinase inhibitor (SYKi) naive MV4-11 cells (AID 1963823); settings: MV4-11 AML viability, CellTiter-Glo luminescence, 72 h; series mostly up to 45 µM; further: nearly all actives have a fitted effect of over 40% in size
Method in brief: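 Cells: MV4-11, SYK inhibitor naive, 500 per well. Treatment: library compounds, 72 hr, 37 C, 5% CO2. Read-out: CellTiter-Glo luminescence after 10 min RT.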

[2] = Viability qHTS for spleen associated tyrosine kinase inhibitor (SYKi) drug resistant MV4-11 cells (AID 1963824); settings: SYKi-resistant MV4-11 viability, CellTiter-Glo, 72 h; series mostly up to 45 µM; further: nearly all actives have a fitted effect of over 35% in size
Method in brief: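 CellTiter-Glo luminescence, read 10 min after reagent addition, reports viability after a 72 hr compound exposure. Cells are an MV4-11 line made resistant to SYK inhibition, seeded at 500 per well onto compound-containing plates.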

[3] = Cellular viability qHTS for adrenocortical cancer (ACC) cell line SW-13 (AID 1963989); settings: SW-13 ACC cells viability, CellTiter-Glo, 48 h; activity (max response): stronger effect = lower value; further: nearly all actives have a fitted effect of over 65% in size;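 on activity (max response): cells grown in serum-free medium with ITS supplement; on the % scale 0 is the no-effect control and ±100 the full control effect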
Method in brief: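 Viability was read as CellTiter-Glo luminescence after 48 h compound treatment (up to 46 uM final) of SW-13 cells grown serum-free; titration curves were fit with a four-parameter logistic model to give IC50 and efficacy.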

[4] = Cellular viability qHTS for adrenocortical cancer (ACC) cell line NCI-H295R (AID 1963990); settings: CellTiter-Glo ATP luminescence, 48 h; series mostly up to 46.1 µM; further: nearly all actives have a fitted effect of over 60% in size
Method in brief: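 CellTiter-Glo ATP luminescence, read 48 h after compound addition, measured viability of NCI-H295R adrenocortical cells grown serum-free with ITS. Final concentrations spanned up to 46 uM. Data normalized to DMSO and doxorubicin, fitted for IC50 and maximal response.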
Potency means the concentration at half of the fitted maximal effect.

For `Cc1cccc(C)c1OCC(C)N` (centres undefined), the Potency [1] was “inactive”, the Potency [2] was “inactive” and the activity (max response) [3] was 2.1% (inactive).

For `Cc1cccc(C)c1NC(=O)c1ccc(N)cc1`, the Potency [1] was “inactive”, the Potency [2] was “inactive” and the activity (max response) [3] was 6.32% (inactive).

For `CCCCN(CCCC)CCCOC(=O)c1ccc(N)cc1`, the Potency [1] was “inactive”, the Potency [2] was “inactive” and the activity (max response) [3] was -3.65% (inactive).

In the case of `CC1(C)OCCn2c1nc1c(N3CCOCC3)nc(-c3cnc(N)nc3)nc12`, the Potency [1] is reported as 1.32 µM (active), the Potency [2] is reported as 2.95 µM (active) and the activity (max response) [3] is reported as -17.2% (inactive).

With `C[C@]12C=CC(=O)C=C1CC[C@H]1[C@@H]3C[C@@H](O)[C@](O)(C(=O)CO)[C@@]3(C)C[C@H](O)[C@@]12F` the Potency [1] was “inactive”, the Potency [2] was “inactive” and the activity (max response) [3] was 4.79% (inactive).

In the case of `O=C(O)CCCC[C@@H]1SC[C@@H]2NC(=O)N[C@@H]21`, the Potency [1] is reported as “inactive”, the Potency [2] is reported as “inactive” and the activity (max response) [3] is reported as -0.523% (inactive).

In the case of `N[C@@H](Cc1ccc(O)cc1)C(=O)O`, the viability (% of control) [1] is reported as 88.5% [at 9.25 µM] (inactive), the viability, % of control [2] is reported as 81.6% [at 9.25 µM] (inactive) and the activity (max response) [3] is reported as 7.19% (inactive).

With `NC(=NCCCCCCN=C(N)/N=C(\N)Nc1ccc(Cl)cc1)/N=C(\N)Nc1ccc(Cl)cc1` the Potency [1] was 5.31 µM (active) and 1.84 µM (active), the Potency [2] was 2.99 µM (active) and 1.64 µM (active) and the Potency [3] was 5.17 µM (active).

In the case of `CN(C)CCN1C(=O)c2cccc3cc(NC(N)=O)cc(c23)C1=O`, the Potency [1] is reported as 4.17 µM (active), the Potency [2] is reported as 4.17 µM (active) and the Potency [3] is reported as 17.8 µM (active).

For `CC(C)(C)CC(C)(C)c1ccc(OCCOCC[N+](C)(C)Cc2ccccc2)cc1`, the Potency [1] was 2.37 µM (active) and 1.16 µM (active), the Potency [2] was 2.37 µM (active) and 1.46 µM (active) and the Potency [3] was 5.17 µM (active).

For `C=CC(=O)N1CCC(CNc2ncnc(N)c2-c2ccc(Oc3ccccc3)cc2)CC1`, the Potency [1] was 5.9 µM (active), the Potency [2] was 8.33 µM (active) and the activity (max response) [3] was -22.9% (inactive).

In the case of `CN1CCC(Nc2ncc3ncnc(Nc4ccc(F)c(Cl)c4)c3n2)CC1`, the Potency [1] is reported as 9.44 µM (active) and 9.2 µM (active), the Potency [2] is reported as 18.8 µM (active) and 11.6 µM (active) and the Potency [3] is reported as 18.4 µM (active).

With `CC(C)C[C@H](CO)Nc1nc(S[C@@H](C)c2ccccc2)nc2nc(N)sc12` the Potency [1] was 14.6 µM (active), the Potency [2] was 6.61 µM (active) and the Potency [3] was 31.6 µM (active).

For `C[C@H](NC(=O)c1c(N)nn2cccnc12)c1cc2cccc(C#Cc3cnn(C)c3)c2c(=O)n1-c1ccccc1`, the Potency [1] was 7.23 µM (active), the Potency [2] was 7.23 µM (active) and the activity (max response) [3] was -17.5% (inactive).

For `COc1cc(C(=O)OC(COCCC(C)C)CN2CCOCC2)cc(OC)c1OC` (centres undefined), the Potency [1] was “inactive”, the Potency [2] was “inactive” and the activity (max response) [3] was 9.82% (inactive).

For `NCCCC[C@H](NC(=O)[C@@H](NC(=O)[C@H](Cc1c[nH]c2ccccc12)NC(=O)[C@H](CCCCN)NC(=O)[C@H](CCCCN)NC(=O)[C@H](Cc1c[nH]c2ccccc12)NC(=O)[C@H](Cc1c[nH]c2ccccc12)NC(=O)[C@H](CCCCN)NC(=O)[C@@H](N)CCCCN)C(c1ccccc1)c1ccccc1)C(N)=O`, the Potency [1] was 8.33 µM (active), the Potency [2] was 10.5 µM (active) and the Potency [3] was 31.6 µM (active).

With `C[C@]12C=CC(=O)C=C1[C@@H](F)C[C@@H]1[C@@H]2[C@@H](O)C[C@@]2(C)[C@H]1CC[C@]2(O)C(=O)CO` the Potency [1] was “inactive”, the Potency [2] was “inactive” and the activity (max response) [3] was 7.4% (inactive).

For `Cc1cc(C(=O)Nc2cc(Nc3ccc4c(/C=C/c5ccccn5)n[nH]c4c3)ccc2F)n(C)n1`, the Potency [1] was 9.2 µM (active) and 5.25 µM (active), the Potency [2] was 9.2 µM (active) and 5.25 µM (active) and the Potency [3] was 22.4 µM (active).

For `COc1ccc(CNC(=O)Nc2ncc([N+](=O)[O-])s2)cc1`, the Potency [1] was 9.34 µM (active), the Potency [2] was 13 µM (active) and the Potency [3] was 25.1 µM (active).

In the case of `CCn1nc(C2CCN(C(=O)CCO)CC2)nc1-c1cnc(N)c(-c2nnc(C(C)(C)C)o2)n1`, the Potency [1] is reported as 5.25 µM (active), the Potency [2] is reported as 5.25 µM (active) and the activity (max response) [3] is reported as -18.1% (inactive).

For `C[N+]1(CC2COC(c3ccccc3)(C3CCCCC3)O2)CCCCC1` (centres undefined), the Potency [1] was 13.3 µM (active), the Potency [2] was 11.9 µM (active) and the activity (max response) [3] was -27.2% (inactive).

In the case of `CN[C@@H]1[C@H](O)[C@H](NC)[C@H]2O[C@@]3(O)C(=O)C[C@@H](C)O[C@H]3O[C@@H]2[C@H]1O`, the Potency [1] is reported as “inactive”, the Potency [2] is reported as “inactive” and the activity (max response) [3] is reported as 16.5% (inactive).

For `CC1(N)CCN(c2cccnc2NC(=O)c2nc(-c3ncccc3C(F)(F)F)cnc2N)CC1`, the Potency [1] was 5.9 µM (active), the Potency [2] was 11.8 µM (active) and the Potency [3] was 17.8 µM (active).

With `C=C1C(=O)OC2/C=C(/C)CC/C=C(/C)CCC12` (centres undefined) the Potency [1] was 8.33 µM (active), the Potency [2] was 5.25 µM (active) and the activity (max response) [3] was -9.66% (inactive).

In the case of `COc1ccc(CNc2nc(N(CCO)CCO)nc3c2ncn3C(C)C)cc1`, the Potency [1] is reported as 4.11 µM (active), the Potency [2] is reported as 5.8 µM (active) and the Potency [3] is reported as 8.91 µM (active). For the same compound, the Potency [4] was 15.8 µM (active).

For `CN1CCCN=C1/C=C/c1cccs1`, the Potency [1] was “inactive”, the Potency [2] was “inactive” and the activity (max response) [3] was 0.0735% (inactive) and 9.48% (inactive). For the same compound, the Potency [4] was “inactive”.

For `CO[C@@H]1[C@@H](OC)[C@H](C)[C@@](O)(CC(=O)O)O[C@H]1[C@H](C)[C@H]1O[C@@]2(CC[C@@](C)([C@H]3CC[C@@](C)([C@@H]4O[C@@H]([C@H]5O[C@](C)(O)[C@H](C)C[C@@H]5C)C[C@@H]4OC4C[C@H](OC)[C@@H](OC)[C@H](C)O4)O3)O2)C[C@H](O)[C@H]1C` (some centres undefined), the Potency [1] was 0.376 µM (active), the Potency [2] was 0.596 µM (active) and the Potency [3] was 1.46 µM (active). The Potency [4] was 1.16 µM (active).

In the case of `CNC1CCC(N(Cc2cccc(-c3ccncc3)c2)C(=O)c2sc3c(F)ccc(F)c3c2Cl)CC1` (centres undefined), the Potency [1] is reported as 2.63 µM (active) and 8.2 µM (active), the Potency [2] is reported as 8.33 µM (active) and 7.31 µM (active) and the Potency [3] is reported as 10 µM (active). The Potency [4] was 7.08 µM (active).

For `C=CCNc1c(O)cc2c(O)c1C[C@@H](C)C[C@H](OC)[C@H](O)[C@@H](C)/C=C(/C)[C@H](OC(N)=O)[C@@H](OC)/C=C\C=C(\C)C(=O)N2`, the Potency [1] was 0.132 µM (active), the Potency [2] was 0.417 µM (active) and the Potency [3] was 3.16 µM (active). For the same compound, the Potency [4] was 10 µM (active).

With `CCCCC(CC)CNC(=O)CC(C)OC(=O)CCC(=O)O` (centres undefined) the Potency [1] was “inactive”, the Potency [2] was “inactive” and the activity (max response) [3] was -6.84% (inactive). For the same compound, the Potency [4] was “inactive”.

In the case of `CC(C(O)c1ccccc1)N(C)CCOC(c1ccccc1)c1ccccc1` (centres undefined), the Potency [1] is reported as 9.2 µM (active), the Potency [2] is reported as 8.2 µM (active) and the Potency [3] is reported as 20.6 µM (active).

For `COc1ccc(CNC(=O)c2cc(-c3cncc(Cl)c3)cnc2-c2ccccn2)nc1OC`, the Potency [1] was “inactive”, the Potency [2] was “inactive” and the activity (max response) [3] was -20.5% (inactive). The Potency [4] was “inactive”.

With `N[C@@H](CCC(=O)N[C@@H](CS)C(=O)NCC(=O)O)C(=O)O` the Potency [1] was “inactive”, the Potency [2] was “inactive” and the activity (max response) [3] was -1.28% (inactive). For the same compound, the Potency [4] was “inactive”.

With `CONC(=O)Nc1ccc(-c2sc3c(c2CN(C)Cc2ccccc2)c(=O)n(-c2ccccc2)c(=O)n3Cc2c(F)cccc2F)cc1` the Potency [1] was 16.6 µM (active), the Potency [2] was 16.6 µM (active) and the activity (max response) [3] was -8.17% (inactive). The Potency [4] was “inactive”.

With `NC(=O)N/N=C/c1ccc([N+](=O)[O-])o1` the Potency [1] was 27.3 µM (active) and inactive, the Potency [2] was 21.7 µM (active) and the Potency [3] was 35.5 µM (active). For the same compound, the activity (max response) [3] was 4.16% (inactive) and the Potency [4] was 8.91 µM (active).

With `NC12CC3CC(CC(C3)C1)C2` the Potency [1] was “inactive”, the Potency [2] was “inactive” and the activity (max response) [3] was 13.7% (inactive) and -1.26% (inactive). The Potency [4] was “inactive”.

With `C[C@@H]1CC(=O)Nc2cccc(-c3ccc4c(c3)c(-c3cnn(C)c3)nn4C)c2N1` the Potency [1] was 2.09 µM (active), the Potency [2] was 1.32 µM (active) and the activity (max response) [3] was -3.66% (inactive). For the same compound, the Potency [4] was “inactive”.
